PubChem BioAssay AID1051 (The Scripps Research Institute Molecular Screening Center, 2008)
Screen size: about 99,000 compounds; about 340 (0.34%) were called active. The sample as a whole holds a higher share of actives than the screen did. A number with no mark means an inactive call. Rule as the data show it: active = TR-FRET ratio above about 2300; inactive = the rest.

experiment: signal artefacts in PPARgamma/SRC-1 readout – biochemical, TR-FRET emission ratio, artefact control for PPARgamma SRC-1 recruitment agonists, primary screen (AID 1051); conditions: TR-FRET detection artefact counter-screen, at 8 µM, hits give high values

| SMILES | TR-FRET ratio |
| --- | --- |
| O=C(COC(=O)c1cc(S(=O)(=O)N2CCCCC2)ccc1Cl)NCc1ccco1 | 1930 |
| CNc1[nH]ncc1[N+](=O)[O-] | 1620 |
| CC(=O)Nc1ccc(/C=N/NC(=O)c2cccs2)cc1 | 1750 |
| COc1ccc(N2CCN(CCCNC(=O)C3CCN(S(=O)(=O)N4CCOCC4)CC3)CC2)cc1 | 1660 |
| Clc1cccc(-c2nc(NCC3CCCO3)c3ccccc3n2)c1 (configuration not stated) | 1630 |
| COCc1c(C(=O)N/N=C/C2CC=CCC2)nnn1-c1nonc1N (configuration not stated) | 1650 |
| O=S(=O)(c1ccc(-c2ccccc2)cc1)N1CCCC1 | 1580 |
| CCN1CCN(CC(=O)c2cc(OC)c(OC)c(OC)c2)CC1 | 1990 |
| CN1CCN(S(=O)(=O)c2cccc(C(=O)N3CCc4ccccc43)c2)CC1 | 1760 |
| CCN(CC)c1ccc(C(=O)c2cnc(/N=C/N(C)C)s2)cc1 | 1790 |
| Cc1nc(N2CCOCC2)c2c(C)c(C(=O)Nc3ccc(C(F)(F)F)cc3)sc2n1 | 1820 |
| O=C(NCc1cccs1)c1cc(-c2ccccn2)nc2ccc(Br)cc12 | 2520 (active) |
| CCN(CCCNC(=O)CSc1cc(=O)n(C)c2cc(Cl)ccc12)Cc1ccccc1 | 3020 (active) |
| CNc1nccc(-c2ccc(Cl)cc2)c1C#N | 1880 |
| CC(C)CC(CC(C)C)=NNC(=O)c1ccc(CSc2nncn2C)cc1 | 1890 |
| CN1CCN(C(=O)N2c3ccccc3CCc3ccccc32)CC1 | 1720 |
| O=C(COC(=O)c1ccc(F)cc1)Nc1nc2ccc([N+](=O)[O-])cc2s1 | 1760 |
| Cn1cc(CCC(=O)N2CCCC(C(=O)c3ccc(C(C)(C)C)cc3)C2)cn1 (configuration not stated) | 2020 |
| Cc1nc(N2CCN(c3ccccn3)CC2)c2c(C)c(C(=O)Nc3ccc(F)cc3)sc2n1 | 1920 |
| Cc1cc(C)cc(C(=O)N(CCc2ccccc2)C2=CC3CCC(C2)N3C)c1 (configuration not stated) | 1720 |
| CCOc1c(CNCc2ccc(C(=O)O)cc2)cccc1OC | 1910 |
| Cc1coc(C)c1C(=O)CC1(O)C(=O)N(C)c2ccc(Cl)cc21 (configuration not stated) | 1870 |
| CCc1ccc(CN(C)C(=O)CCc2nnc(-c3ccc(-c4ccccc4)cc3)o2)nc1 | 1540 |

| SMILES | TR-FRET ratio |
| --- | --- |
| Cc1ccc(N2C(=O)C(CC(=O)Nc3cccc(F)c3)N(CCc3ccncc3)C2=O)cc1 (configuration not stated) | 1810 |
| S=c1[nH]nc(-c2ccccc2)n1/N=C/c1c[nH]c2ccccc12 | 1810 |
| O=C(CCC1CCCN(Cc2ccc(O)c(Cl)c2)C1)NCc1ccccc1F (configuration not stated) | 1790 |
| Cc1cccc(NC(=O)c2ccc3ccccc3n2)n1 | 2320 (active) |
| CCC(=O)N(Cc1cc2ccccc2[nH]c1=O)c1ccc(OC)cc1 | 1990 |
| Cc1c(CN2CCCC(C(=O)c3cccc(Cl)c3)C2)c(=O)n(-c2ccccc2)n1C (configuration not stated) | 1510 |
| Cc1cc(C)cc(NC(=S)NCCCN2CCOCC2)c1 | 1640 |
| COc1ccc(NC(=O)COC(=O)c2ccncc2)c(OC)c1 | 1980 |
| CN(C)c1ccc(N/C=C/C(=O)C(F)(F)F)cc1 | 2320 (active) |
| Cc1ccc(CN2CCN(/N=C/c3cccnc3)CC2)c(C)c1 | 1720 |
| O=C(CC1C(=O)NCCN1Cc1ccc(-c2ccccc2)cc1)NCC1CCOCC1 (configuration not stated) | 1730 |
| Cc1ccccc1CC1(CO)CCCN(Cc2ccc3c(c2)OCCO3)C1 (configuration not stated) | 1710 |
| O=C(O)Cc1sc(-c2ccc(C(=O)O)cc2)nc1-c1ccccc1 | 1940 |
| COc1ccc(C/C(C)=N/NC(=O)c2ccncc2)cc1 | 1920 |
| O=S(=O)(NCc1ccccc1)c1ccc(S(=O)(=O)N2CCCC2)cc1 | 1770 |
| COc1cccc(NC(=O)c2ccc(S(=O)(=O)N(C)C)cc2)c1 | 1680 |
| O=C(O)Cc1sc(-c2ccccc2)nc1-c1cccs1 | 2910 (active) |
| COc1ccc(S(=O)(=O)N2CCCCCC2)cc1C(=O)OCC(=O)Nc1cc(C)on1 | 2360 (active) |
| COc1cc(NS(=O)(=O)c2ccc(NC(=O)c3ccc(S(=O)(=O)N4CCCCC4)cc3)cc2)ncn1 | 1650 |
| CCN(CC)P(=O)(Nc1ccc(SC(F)F)cc1)c1ccc(N(C)C)cc1NC(=O)c1ccco1 (configuration not stated) | 1800 |
| COC(=O)c1c(C)[nH]c(C)c1-c1ccc([N+](=O)[O-])cc1 | 1710 |
| COc1ccc(-n2nnnc2SCC(=O)NCc2cccs2)cc1 | 1830 |
| COc1ccc(/C=N/NC(=O)Cn2cc(C(F)(F)F)ccc2=O)cc1 | 1880 |

| SMILES | TR-FRET ratio |
| --- | --- |
| CCC1CO/C(=C(\C(=C(Cl)Cl)N2CCOCC2)[N+](=O)[O-])N1 (configuration not stated) | 1830 |
| Fc1ccc(COc2cccc(-c3n[nH]c(=S)o3)c2)cc1 | 3340 (active) |
| CCOc1ccc(N(CC(=O)NCCc2ccc(OC)cc2)S(C)(=O)=O)cc1 | 1790 |
| O=C(CCN1C(=O)c2ccccc2C1=O)NNC(=O)c1ccc(Cl)cc1Cl | 2130 |
| O=C(C1CC1)N1N=C2CCCCC2C1(O)C(F)(F)F (configuration not stated) | 1750 |
| O=C(c1ccc(OC2CCN(Cc3ccccn3)CC2)cc1)N1CCCCCC1 | 1590 |
| O=C(COC(=O)/C=C/c1cccc(Cl)c1)NCCc1ccccc1 | 1750 |
| CC(C)OC(=O)CN1CCN(c2ccc(Cl)cc2)CC1 | 1890 |
| COC(=O)c1ccc(NC(=S)Nc2cccc(C)n2)cc1 | 1830 |
| CC(=O)c1cccc(CN2CCC(CO)(Cc3ccccc3)CC2)c1 | 1590 |
| Cc1ccc(OC(=O)CCC(=O)Nc2ccc(Br)cc2)cc1 | 1980 |
| O=[N+]([O-])c1cc(S(=O)(=O)N2CCCC2)ccc1NN=C1CCCC1 | 1910 |
| O=C(NCCCNc1ccc([N+](=O)[O-])cc1Cl)c1ccccc1F | 1920 |
| Cc1ccc(-c2cn3cc([N+](=O)[O-])ccc3n2)cc1 | 1970 |
| CCN(CC)Cc1nc2sc(C)c(C)c2c(=O)[nH]1 | 1970 |
| Cc1ccc(Sc2ccncc2S(N)(=O)=O)cc1 | 1560 |
| CCOC(=O)Cc1csc(NC(=O)COc2ccc3c(C)cc(=O)oc3c2)n1 | 2450 (active) |
| CN(CCOc1ccc(Br)cc1)CC(=O)Nc1cccc(S(=O)(=O)NC2=NCCC2)c1 | 1830 |
| Cc1nc(N2CCC(C)CC2)c2c(C)c(C(=O)Nc3cc(F)ccc3C)sc2n1 | 2400 (active) |
| CC(=O)N1c2ccccc2N(Cc2ccc([N+](=O)[O-])cc2)C(=O)C1(C)C | 1840 |
| CCN(CCn1cccn1)C(=O)CC1C(=O)NCCN1Cc1cccc(OC)c1OC (configuration not stated) | 1620 |
| CN(C(=O)CSc1nncc2ccccc12)C1CCCCC1 | 1810 |
| Cc1cc(NC(=O)CSc2nc3c(cc2C#N)CCCCC3)no1 | 1930 |

| SMILES | TR-FRET ratio |
| --- | --- |
| Cc1cc(C)nc(/N=C2\NC(=O)CC(C(=O)O)N2c2ccc(Cl)cc2Cl)n1 (configuration not stated) | 1900 |
| Cc1nc2ccccc2c(C)c1C(=O)c1ccc(F)cc1 | 1400 |
| COc1ccc(NC(=S)N2CCCC(CO)C2)c(OC)c1 (configuration not stated) | 1690 |
| CN(C)C(=O)N1CCNCC1 | 1920 |
| CC(=O)N(CCCN(C)C)c1nc2ccc(C)cc2s1 | 2080 |
| O=C(N/N=C/c1ccc([N+](=O)[O-])o1)c1cccc(S(=O)(=O)N2CCOCC2)c1 | 2000 |
| O=C(COC(=O)c1cc(-c2cccs2)nn1-c1ccccc1)Nc1cc([N+](=O)[O-])ccc1Cl | 2060 |
| O=C(CO/N=C/c1ccc(OC(F)F)cc1)NCc1ccc(F)cc1 | 1970 |
| C/C(CC(=O)Nc1cccc(F)c1)=N\NC(=O)C(=O)NC1CCCCC1 | 1840 |
| CSc1nc2c(c(=O)[nH]1)C(c1cccc(Cl)c1Cl)CC(=O)N2 (configuration not stated) | 1770 |
| CCOC(=O)c1c(C)[nH]c(=S)c(C#N)c1-c1ccccc1 | 1630 |
| Cc1ccccc1-c1n[nH]c(=S)n1C | 1660 |
| CC(C)CCN1C(=O)c2ccc(C(=O)Nc3cccc(S(N)(=O)=O)c3)cc2C1=O | 1840 |
| O=C(Cc1cccs1)Nc1cccc(-c2nc3ccccc3[nH]2)c1 | 1820 |
| O=C(OCC(=O)N1CCOCC1)c1ccc(N2CCOCC2)c([N+](=O)[O-])c1 | 2030 |
| Cc1ccc(C2NC(C(=O)O)CS2)cc1 (configuration not stated) | 1760 |
| C=CCn1c(=NC(=O)c2cccs2)sc2cc(NC(C)=O)ccc21 | 2340 (active) |
| CCOC(=O)NC(=O)C(=CNc1cccc(OC)c1)C(=O)NC(=O)OCC | 1950 |
| CCc1ccccc1N1C(=O)C2C3CC(=O)C(c4ccccc43)C2C1=O (configuration not stated) | 1650 |
| CC(=O)N/N=C(\C)c1ccc(Br)cc1Br | 1740 |
| CN1CCN(CC#CCC2(O)c3ccccc3-c3ccccc32)CC1 | 1610 |
| COCC(C)NC(=O)CSc1nc2nn(-c3ccccc3)c(=O)c-2c2n1CCCCC2 (configuration not stated) | 1600 |
| COc1cc(C(=O)OCc2ccc([N+](=O)[O-])cc2)cc(OC)c1OC | 1470 |
